Screening data deposited in PubChem BioAssay by National Center for Advancing Translational Sciences (NCATS).
CBFb RUNX1 block = CBF-beta/RUNX1 interaction disruption. Q01196+Q13951. AlphaScreen CBFb-His/RUNX1-biotin binding, biochemical. Potency, µM (top dose mostly 59.8 µM), without a hit: top-dose activity, negative = inhibition, hits mostly inhibitors. 230,000 tested, under 10 active. AID 1477; also: % of control where 0% means no effect
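CBFb-His/RUNX1-biotin, 30 nM each, preincubated 20 min RT; compound 15 min RT; Ni + streptavidin beads 50 ng each, 90 min RT; AlphaScreen read.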
GoLoco inh red = RGS12 GoLoco-Gai1 interaction inhibition | P63096 | Gai1:RGS12 GoLoco peptide FP, rhodamine, 10 min | Potency, µM (highest dose often 61.6 µM), without a hit: top-dose activity, negative = inhibition, usual class: inhibitors | 230,000 compounds, 0.44% hits | AID 880; active = well fitted inhibition curve with a large enough effect, not every such curve was filed as active; inactive = no such curve, though single readings can be large or run the other way; also: potency is read from the fitted curve at half-maximal effect; % is scaled to controls: 0 for no effect and ±100 for the full control effect; nearly all actives have a fitted effect of over 30% in size
Target sequence (P63096 whole entry, looked up): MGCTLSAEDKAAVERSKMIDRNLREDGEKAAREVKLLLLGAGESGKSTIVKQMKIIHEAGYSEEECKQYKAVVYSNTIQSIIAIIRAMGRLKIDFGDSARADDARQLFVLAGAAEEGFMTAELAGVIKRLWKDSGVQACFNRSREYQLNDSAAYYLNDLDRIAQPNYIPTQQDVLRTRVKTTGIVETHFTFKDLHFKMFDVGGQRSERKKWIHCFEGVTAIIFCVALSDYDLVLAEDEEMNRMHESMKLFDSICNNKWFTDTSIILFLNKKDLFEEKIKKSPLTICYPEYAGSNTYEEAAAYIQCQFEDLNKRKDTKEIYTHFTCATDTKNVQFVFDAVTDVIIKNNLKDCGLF
TRb-SRC2 inh = inhibitors of human thyroid hormone receptor beta-SRC2 interaction; P10828; TRbeta-SRC2 peptide binding, fluorescence polarization; receptor liganded with 1 µM T3; Potency, µM (series often up to 106 µM), for the others: at the highest dose activity change, negative = inhibition, actives largely listed as inhibitors; 280,000 compounds, 0.065% hits;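 also: potency is read from the fitted curve at half-maximal effect; plate controls were bound peptide for no effect and peptide without receptor for full effect; nearly all actives have a fitted effect of over 50% in size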
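A fluorescence polarization screen tested compounds at multiple concentrations against complex formation between 0.6 uM TRb ligand-binding domain and 20 nM Texas Red SRC2 peptide, with 1 uM T3 present; readout after 5 hr.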
TR SRC2 fluor cs = Texas Red fluorescence interference in TRb-SRC2 counter-screen; 280,000 compounds, 0.29% hits; TRb/SRC2 Texas Red total fluorescence interference; Potency, µM (doses to about 106 µM), for the others: top-dose fluorescence change, negative = quenching; active = well fitted curve in either direction with a large enough effect; inconclusive = small, poorly fitted or top-dose-only effect; also: potency is read from the fitted curve at half-maximal effect; % is scaled to controls: 0 for no effect and ±100 for the full control effect
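Human TRβ ligand-binding domain (0.6 uM) and Texas Red SRC2 peptide (20 nM) in Tris buffer with 1 uM T3 and 5% DMSO were incubated with pinned compound for 5 hr at ambient temperature. Total fluorescence was computed as S + 2P (555/632 nm).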
Epigenetic reg = derepresses silenced GFP reporter in murine cells. AID 1865. 280,000 compounds, 0.2% hits. murine LDR cells, GFP reporter derepression, 30 h. Potency, µM (highest dose often 53.9 µM), for the others: at the top dose GFP activation, usual class: activators; also: potency is read from the fitted curve at half-maximal effect; % of control where 0% means no effect; nearly all actives have a fitted effect of over 60% in size
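Murine LDR cells bearing a silenced CMV-driven GFP reporter were exposed to compound for 30 h at 37 C. After PBS washes, GFP-positive cells (20-120 um objects) counted by laser-scanning microplate cytometry.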
Active calls of the source: *; [ ] = dose if it differs, or a comment. Shown are actives, neighbours in structure and some others; about 0.71% of the full set was active somewhere. Unless noted, calls follow the shape of the dose curve; as a rule, active = well fitted curve in the direction sought with a large enough effect; inconclusive = small, poorly fitted or top-dose-only effect, or another doubt; inactive = no such curve, though single readings can be large; an effect the other way counts as inactive or inconclusive.

O=C1NC(=O)C(Cc2ccc(OCCN3COc4ccccc4C3=O)cc2)S1 (centres undefined) was read as CBFb RUNX1 block 6%, TRb-SRC2 inh 0% and TR SRC2 fluor cs -4%.
`Cc1ccc(C(=O)C[n+]2cccc3ccccc32)cc1` gave CBFb RUNX1 block 8%, GoLoco inh red 43%, TRb-SRC2 inh -1%, TR SRC2 fluor cs 0% and Epigenetic reg 0%.
For CCCCCCCC(=O)OC the results were TRb-SRC2 inh 6%[201 µM] and TR SRC2 fluor cs -3%[201 µM].
`Cc1nnc(Sc2cc(NCCO)c([N+](=O)[O-])c3nonc23)s1` gave CBFb RUNX1 block 5%, GoLoco inh red -35%, TRb-SRC2 inh 2%, TR SRC2 fluor cs -2% and Epigenetic reg -3%.
Screening COc1ccc(C2CC(=O)C3=C(C2)Nc2ccccc2N(C(=O)CCC(=O)O)C3c2ccc(F)cc2)cc1 (centres undefined) returned CBFb RUNX1 block 5%, GoLoco inh red 5.6µM*, TRb-SRC2 inh -2%, TR SRC2 fluor cs -5% and Epigenetic reg 0%.
For COc1ccc(C(=O)c2sc3nc(-c4ccc(OC)cc4)ccc3c2N)cc1 the results were CBFb RUNX1 block 10%, GoLoco inh red 16%, TRb-SRC2 inh 8%, TR SRC2 fluor cs -17% and Epigenetic reg 16%.
Screening Cc1nnc(Sc2cc(NCCCO)c([N+](=O)[O-])c3nonc23)s1 returned CBFb RUNX1 block -1%, GoLoco inh red 7.9µM*, TRb-SRC2 inh 2%, TR SRC2 fluor cs -4% and Epigenetic reg 0%.
Nc1cc(S(=O)(=O)O)cc2ccc(S(=O)(=O)O)cc12 was read as GoLoco inh red -5%[14.2 µM].
Screening O=C(O)c1ccccc1NS(=O)(=O)c1ccc(F)c(Cl)c1 returned Epigenetic reg 3%.
For Cc1ccc(OCC(=O)NCC2(N3CCOCC3)CCCCC2)cc1C the results were TRb-SRC2 inh -11%, TR SRC2 fluor cs 13µM*[quencher] and Epigenetic reg 3%.
`CN(C)c1ccc(N/C=C/C(=O)c2ccccc2)cc1` gave CBFb RUNX1 block 7%, GoLoco inh red 68%, TRb-SRC2 inh 32µM*, TR SRC2 fluor cs 45µM*[fluorescent] and Epigenetic reg 1%.
COC(=O)CCCC1=CC2=CC(=O)C(C)(OC(=O)c3cccs3)C(=O)C2=CN1C(CO)CO (centres undefined) was read as CBFb RUNX1 block 9%[13.1 µM], GoLoco inh red -1%[14.2 µM], TRb-SRC2 inh 9%[11.2 µM] and TR SRC2 fluor cs -4%[11.2 µM].
Screening COc1ccc(NC(=O)N2CCc3nc(COc4ccccc4)c4c(c3C2)CO[C@@H](C)C4)cc1 returned CBFb RUNX1 block -3%[13.1 µM], GoLoco inh red 5%[14.2 µM], TRb-SRC2 inh 2%[11.2 µM] and TR SRC2 fluor cs 0%[11.2 µM].
`O=C(NCCc1csc(-c2ccc(F)cc2)n1)c1c(F)cccc1Cl` gave TRb-SRC2 inh -12%, TR SRC2 fluor cs 0.0002µM*[quencher] and Epigenetic reg -2%.
For CC(=O)OCCCCCCCCCCC[N+]1(C)CCCCC1 the results were CBFb RUNX1 block 8%, GoLoco inh red 11%, TRb-SRC2 inh 0%, TR SRC2 fluor cs 0% and Epigenetic reg 3%.
Screening Nc1c(C(=O)Nc2ccccc2Br)sc2nc(-c3cccs3)ccc12 returned TRb-SRC2 inh 9%, TR SRC2 fluor cs -22% and Epigenetic reg 8%.
`Cc1cccc(S(=O)(=O)c2cn(C)c3cc(N4CCN(c5ccccc5)CC4)c(F)cc3c2=O)c1` gave TRb-SRC2 inh inconclusive, TR SRC2 fluor cs 56µM*[quencher] and Epigenetic reg -3%.
For Nc1ccc(C(=O)OCC(=O)N2CCN(C(=O)c3ccco3)CC2)cc1[N+](=O)[O-] the results were CBFb RUNX1 block -10%, GoLoco inh red -10%, TRb-SRC2 inh -12%, TR SRC2 fluor cs 0.16µM*[quencher] and Epigenetic reg 7%.
`CC(=O)c1cc(O)c2ccccc2c1O` gave CBFb RUNX1 block -12%, GoLoco inh red 14µM*, TRb-SRC2 inh 3%, TR SRC2 fluor cs -7% and Epigenetic reg 1%.
For O=S(=O)(O)c1ccc2c(c1)-c1nc-2nc2[nH]c(nc3nc(nc4[nH]c(n1)c1ccc(S(=O)(=O)O)cc41)-c1ccc(S(=O)(=O)O)cc1-3)c1ccc(S(=O)(=O)O)cc21 the results were TRb-SRC2 inh inconclusive and TR SRC2 fluor cs 2.2µM*[quencher].
Screening Cc1ccccc1C(=O)/C(C#N)=N/Nc1c(C)n(C)n(-c2ccccc2)c1=O returned GoLoco inh red -3%, TRb-SRC2 inh -3%, TR SRC2 fluor cs 8% and Epigenetic reg 0%.
O=C(O)c1cccc(-n2cccc2/C=C2/NC(=O)N(c3ccc(Cl)cc3)C2=O)c1 was read as CBFb RUNX1 block inconclusive, GoLoco inh red -8%, TRb-SRC2 inh inconclusive, TR SRC2 fluor cs 18µM*[quencher] and Epigenetic reg 2%.
Screening CC1=C(\C=C/C(C)=C/C=C\C(C)=C\C(=O)O)C(C)(C)CCC1 returned CBFb RUNX1 block 16%, GoLoco inh red 2%, TRb-SRC2 inh -7%, TR SRC2 fluor cs -1% and Epigenetic reg 2%.
Screening COc1ccc(-n2cccc2/C=C2/NC(=O)N(c3cccc(Cl)c3)C2=O)cc1 returned CBFb RUNX1 block -6%, GoLoco inh red 3.5µM*, TRb-SRC2 inh 0%, TR SRC2 fluor cs 1% and Epigenetic reg -2%.
Screening CCc1ccc2occ(CC(=O)Nc3ccc(OC)c(Cl)c3)c2c1 returned TRb-SRC2 inh -17%[53 µM], TR SRC2 fluor cs 0.089µM*[quencher] and Epigenetic reg 4%.
For OCCOCCOCCOCCOCCO the results were TRb-SRC2 inh 4%[201 µM] and TR SRC2 fluor cs 0%[201 µM].
For CCC(=O)Nc1ccc2nc3c(=O)n(C)c(=O)n(C)c3nc2c1 the results were TRb-SRC2 inh 2%, TR SRC2 fluor cs 10% and Epigenetic reg 0%.
For CC(=O)OC(C(=O)c1ccccc1)c1ccccc1 (centres undefined) the results were CBFb RUNX1 block 7%[21.7 µM], GoLoco inh red 16µM*, TRb-SRC2 inh -1% and TR SRC2 fluor cs -1%.
c1ccc(-c2cc3c(ccc4nonc43)nn2)cc1 was read as CBFb RUNX1 block 2%, GoLoco inh red -4%, TRb-SRC2 inh -8%, TR SRC2 fluor cs 1% and Epigenetic reg 3%.
Screening CCCCCc1ccc(N)cc1 returned TRb-SRC2 inh -7%[201 µM] and TR SRC2 fluor cs 1%[201 µM].
`CCCCN1C(=O)N(C)C2NC(=O)NC21` (centres undefined) gave CBFb RUNX1 block -5%, GoLoco inh red 2%, TRb-SRC2 inh 0%, TR SRC2 fluor cs -1% and Epigenetic reg 0%.
Screening O=C(NCCCN1CCOCC1)c1ccc(-n2c(=O)c(=O)[nH]c3ccccc32)cc1 returned Epigenetic reg -2%.
